Source: PubChem
This is one part of a sample in which hits are shown more often than they occur.
mHTT-CaM PPI inh: mHTT-calmodulin interaction abrogation. 3.6% of 190,000 active. P42858. AlphaScreen His-mHTT/GST-CaM binding, luminescence. inhibition, % at 15 µM
Pf apPOL inh: Pf-apPOL DNA polymerase inhibition | 0.25% of 210,000 active | inhibition, % at 10 µM | AID 1794808 | Recombinant Pf-apPOL, molecular beacon fluorescence, 1.5 h
Of the large screens only hits and unclear results are named; the others gave an inactive call. Rule as the data show it: active = inhibition above about 50%; inactive = the rest.

CC1=NN(C(=O)c2cccc(O)c2)C(O)(c2ccc(Br)cc2)C1 (stereo unspecified)	none
CC(=O)c1c(-c2ccccc2)c2cc([N+](=O)[O-])ccc2n1C	none
COc1cc(/C=C(\C#N)c2nn(CCO)c(N)c2C#N)cc2c1OCO2	none
COc1ccccc1/C=C1\SC(=O)N(c2ccc(Cl)cc2)C1=O	none
CCCNC(=O)c1cnn2c1NC(c1cccc(OC)c1)CC2C(F)(F)F (stereo unspecified)	none
CN1CCCN(Cc2ccc(Br)cc2)CC1	Pf apPOL inh 74.7
CSc1ccc(/C=N/n2c(-c3ccc(C(C)(C)C)cc3)n[nH]c2=S)cc1	none (no result: Pf apPOL inh)
COc1ccc(NC(=O)CSc2cccc3cccnc23)c([N+](=O)[O-])c1	none
Cc1sc2ccn(Cc3ccc(F)cc3)c(=O)c2c1C(=O)N1CCC(C)CC1	mHTT-CaM PPI inh 80
CCn1cc2c3c(cccc31)CN(C(=O)Nc1cccc(F)c1C)CC2	none
C=CCN1C(=O)C(O)(CC(=O)c2ccc(OC)c([N+](=O)[O-])c2)c2ccccc21 (stereo unspecified)	none
COc1ccc(C2CC(c3cccc(F)c3)=NN2C(=O)CN2CCOCC2)cc1 (stereo unspecified)	mHTT-CaM PPI inh 73.7
CCC(=O)N1CCc2cn(CC)c3cccc(c23)C1	none
COc1ccc(C2CC(O)(c3ccccc3)Oc3cc(OC)ccc32)cc1 (stereo unspecified)	mHTT-CaM PPI inh 80
CCOC(=O)C1CCN(c2nc(-c3cccc(C)c3)nnc2C)CC1	mHTT-CaM PPI inh 58
Nc1c(N)c(N)c(N)c(N)c1N	mHTT-CaM PPI inh 64 (no result: Pf apPOL inh)
COc1cc(CN2CCN(c3cccc(C)c3C)CC2)cc(Br)c1O	mHTT-CaM PPI inh 55
CCC(=O)Nc1ccccc1Cl	none
CCn1ccc2oc(C)c(C(=O)N3CCC(Cc4ccccc4)CC3)c2c1=O	mHTT-CaM PPI inh 93
N#Cc1c(NC(=O)c2cc3ncc(Br)cn3n2)sc2c1CCCC2	none
Cc1c(Cl)cccc1-n1ncnc1-c1cccc([N+](=O)[O-])c1	none
Cc1ccc(/C=C2/C(=N)N3C(SCC(C)C)=NSC3=NC2=O)o1	none
COc1ccc(CN2COc3ccc4c(=O)c(-c5ccccc5)c(C)oc4c3C2)cc1	none
CCNc1nc(NC(C)C)nc(OCCNS(=O)(=O)c2cc(C)ccc2C)n1	none
CCCN1C(=O)Cc2cc(C(=O)N3CCOCC3)ccc21	none
Cc1oc2ccn(Cc3cccc(F)c3)c(=O)c2c1C(=O)NC1CCCCC1	none
CCN(Cc1ccncc1)C(=O)c1ccc(-c2cccc(Cl)c2)s1	mHTT-CaM PPI inh 74.6
CCn1cc(NC(=O)NCCc2c[nH]c3ccccc23)c2ccccc21	mHTT-CaM PPI inh 72.2
OC(CN1c2ccccc2Sc2ccccc21)Cn1cnc(-c2ccccc2)c1-c1ccccc1 (stereo unspecified)	mHTT-CaM PPI inh 100 (no result: Pf apPOL inh)
Cc1ccc(NCN2C(=O)C3CC=C(Cl)CC3C2=O)cc1 (stereo unspecified)	mHTT-CaM PPI inh 64
O=C(NCc1cccnc1-c1ccc(F)cc1)c1cc(F)cc(F)c1	none
Cn1c(=O)c2c(-c3ccccc3)n(-c3ccc(F)cc3)cc2n(C)c1=O	Pf apPOL inh 75
COc1cc(C2C(C#N)=C(N)Oc3n[nH]c(-c4ccc(Br)cc4)c32)cc(OC)c1O (stereo unspecified)	mHTT-CaM PPI inh 87.0
CCn1nccc1C(=O)N1CCCC1c1cc(C(C)C)on1 (stereo unspecified)	none
CCOc1ccc(CN2CCc3nc(Nc4ccc(OC)cc4)ncc3C2)cc1OC	none
c1cncc(CN2CCCC(c3n[nH]c(C4CC4)n3)C2)c1 (stereo unspecified)	none
O=C(NCc1ccc(C(F)(F)F)cc1)c1cn2ccccc2n1	none
c1cncc(C2Oc3ccccc3C3CC(c4cccs4)=NN32)c1 (stereo unspecified)	none
Cc1nc(OCC(=O)Nc2ccc(Cl)c(C(F)(F)F)c2)c2ccccc2n1	none
CCCN1C(=O)Cc2cc(C(=O)N3CCN(c4ccc(F)cc4)CC3)ccc21	mHTT-CaM PPI inh 51
COc1ccc(CNC(=O)C2CC(=O)N(c3ccc4oc(C)nc4c3)C2)cc1OC (stereo unspecified)	none
CC(=O)N1CCN(CC(=O)N2N=C(c3cccc(C)c3)CC2c2ccc(C)cc2)CC1 (stereo unspecified)	mHTT-CaM PPI inh 82
CCOc1ccc(-c2c(C#N)c(N)nc(SCC(=O)c3ccc(OC)cc3)c2C#N)cc1	none
Cc1cccc(C(=O)Nc2c(C)nc3sccn3c2=O)c1	none
Cc1ccccc1C(=O)Nc1cccn2nc(C3CC3)nc12	none
CS(=O)(=O)N(Cc1ccccc1)c1ccccc1C(=O)NCCSc1ccc(Cl)cc1	mHTT-CaM PPI inh 52
O=C(CC1CCN(C(=O)c2ccccc2)CC1)NCc1ccccc1F	none
O=c1/c(=C/c2cccnc2)sc2n1CN(c1ccc([N+](=O)[O-])cc1)CN=2	none
CCn1cc2c3c(cccc31)CN(C(=O)Nc1ccc(OC)cc1OC)CC2	none
C=CCN1C(=O)C(C)NC12CCN(S(=O)(=O)c1ccc(F)cc1)CC2 (stereo unspecified)	none
c1ccc(C2=NN3C(C2)c2ccccc2OC3c2cccnc2)cc1 (stereo unspecified)	none
Cc1ccc(-c2cc(-c3ccccc3)nc(NN)n2)cc1	none
COc1ccc(-n2c(C)ccc2C)cc1Cl	mHTT-CaM PPI inh 62
COc1cc(/C=C2/C(=O)N(c3cccc(Br)c3)N=C2C)cc(OC)c1O	mHTT-CaM PPI inh 88
O=CNC1CCCc2c1[nH]c1ccc(Cl)cc21 (stereo unspecified)	none
C[C@@H](c1ccccc1)N1C[C@@H](COCc2ccccc2)Oc2cc(N3CC[C@@H](N(C)C)C3)ccc2S1(=O)=O	mHTT-CaM PPI inh 100.2
O=C(c1cccc(Cl)c1)N1CCN(c2ccccc2)CC1	none
Cc1ccccc1N1CCN(CCOc2cccc(Cl)c2)CC1	mHTT-CaM PPI inh 93
O=C(Nc1ccc(Cl)cc1)C1CCCN(S(=O)(=O)c2ccc(Br)s2)C1 (stereo unspecified)	none
Cc1ccc(-c2nc3ccccc3o2)cc1NC(=O)c1ccccc1F	none
CCN(CCCNC(=O)C1CCCN(S(=O)(=O)N2CCCC2)C1)c1cccc(C)c1 (stereo unspecified)	none
CCOc1ccc(CC(=O)N2CCC(c3nc4ccncc4n3C(C)C)C2)cc1 (stereo unspecified)	none
COc1ncc(C(=O)N2CCN(c3cccc(Cl)c3)CC2)cn1	none
Nc1ccc(Cl)c2c1C(=O)c1ccccc1C2=O	mHTT-CaM PPI inh 59
CCN1CCN(Cc2ccc(N(CC)CC)cc2)CC1	mHTT-CaM PPI inh 68.8
COc1cc([N+](=O)[O-])cc2sc(NC(=O)c3ccc(Br)s3)nc12	none
CC(=O)Nc1cccc(N=Cc2cc(Cl)ccc2O)c1	none
O=C1NC(c2ccccc2F)Nc2sc3c(c21)CCCC3 (stereo unspecified)	none
O=S(=O)(c1ccc(-c2csc(=Nc3ccc(F)cc3)n2CCCO)cc1)N1CCOCC1	none
O=[N+]([O-])c1cccc(C(Nc2ccccn2)c2ccc3cccnc3c2O)c1 (stereo unspecified)	mHTT-CaM PPI inh 100.0
CN(CC(=O)Nc1ccc(Br)cc1)S(=O)(=O)c1ccc(Br)s1	none
O=C(O)C1Nc2c(O)cc(Cl)c([N+](=O)[O-])c2C2C=CCC12 (stereo unspecified)	mHTT-CaM PPI inh 90
COc1ccc(OC)c(/C=c2\sc3nc(=O)c(-c4ccccc4)nn3c2=O)c1	none
Cc1cc(O)c2c(c1)C(=O)c1cc(O)cc(O)c1C2=O	none (no result: mHTT-CaM PPI inh)
CC1CCCCN1Cc1nc2sc3c(c2c(=O)[nH]1)CCCC3 (stereo unspecified)	none
O=C(c1ccccc1)N1CCC(n2c(-c3ccco3)nc3cccnc32)C1 (stereo unspecified)	none
CCc1ccc(CNC(=O)C2CCN(c3nnc(-c4ccc(OC)cc4)o3)CC2)cc1	none
